In PubChem BioAssay (Tox21):
Results filed as inconclusive are left out. Active and inactive are the calls of the source. Calls come from the whole dose curve.

Key:
[1] = biological target: Acetylcholinesterase (Homo sapiens) (UniProt P22303); assay: Acetylcholinesterase (AChE) small molecule antagonists: colormetric cell-based qHTS assay (AID 1347395); note: nearly all actives have a fitted effect of over 30% in size
In short: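 Quantitative HTS in attached SH-SY5Y cells: 30 min compound exposure, then 90 min with acetylthiocholine and DTNB at 37 C; colour from thiocholine reports AChE activity.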

[2] = biological target: Acetylcholinesterase (Homo sapiens) (UniProt P22303); assay: Acetylcholinesterase (AChE) small molecule antagonists: enzyme-based qHTS assay (AID 1347397); conditions: Potency: AChE enzyme activity inhibition; outcome: AChE enzyme activity inhibition; note: nearly all actives have a fitted effect of over 55% in size
In short: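 Colorimetric DTNB readout of acetylthiocholine hydrolysis, 10 min at room temperature, after 30 min room-temperature exposure of 50 mU/mL recombinant human enzyme to compound; DMSO vehicle control.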

[3] = biological target: Acetylcholinesterase (Homo sapiens) (UniProt P22303); assay: Acetylcholinesterase (AChE) small molecule antagonists: fluorescence cell-based qHTS assay (AID 1347398); conditions: Potency: AChE activity; outcome: AChE activity; note: nearly all actives have a fitted effect of over 50% in size
In short: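 Cellular AChE activity read as thiocholine from acetylthiocholine hydrolysis, detected by Thiolite Green fluorescence at 490/520 nm after 40 min at room temperature. Compounds were pre-incubated 30 min at 37 C on adherent SH-SY5Y cells.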

[4] = biological target: Acetylcholinesterase (Homo sapiens) (UniProt P22303); assay: Acetylcholinesterase (AChE) small molecule antagonists: enzyme-based qHTS assay with human liver microsomes (AID 1347399); conditions: Potency: qHTS inhibition; outcome: qHTS inhibition; note: nearly all actives have a fitted effect of over 60% in size
In short: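 Recombinant human AChE (50 mU/mL in the enzyme mix) and human liver microsomes (0.25 mg/mL final) were preincubated with compound and NADPH (0.25 mg/mL final) for 30 min at 37 C. Acetylthiocholine/DTNB was then added; thiocholine was read colorimetrically after 10 min at room temperature.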

Measured: Potency

Chain of Acetylcholinesterase (Homo sapiens) (P22303 whole entry, looked up): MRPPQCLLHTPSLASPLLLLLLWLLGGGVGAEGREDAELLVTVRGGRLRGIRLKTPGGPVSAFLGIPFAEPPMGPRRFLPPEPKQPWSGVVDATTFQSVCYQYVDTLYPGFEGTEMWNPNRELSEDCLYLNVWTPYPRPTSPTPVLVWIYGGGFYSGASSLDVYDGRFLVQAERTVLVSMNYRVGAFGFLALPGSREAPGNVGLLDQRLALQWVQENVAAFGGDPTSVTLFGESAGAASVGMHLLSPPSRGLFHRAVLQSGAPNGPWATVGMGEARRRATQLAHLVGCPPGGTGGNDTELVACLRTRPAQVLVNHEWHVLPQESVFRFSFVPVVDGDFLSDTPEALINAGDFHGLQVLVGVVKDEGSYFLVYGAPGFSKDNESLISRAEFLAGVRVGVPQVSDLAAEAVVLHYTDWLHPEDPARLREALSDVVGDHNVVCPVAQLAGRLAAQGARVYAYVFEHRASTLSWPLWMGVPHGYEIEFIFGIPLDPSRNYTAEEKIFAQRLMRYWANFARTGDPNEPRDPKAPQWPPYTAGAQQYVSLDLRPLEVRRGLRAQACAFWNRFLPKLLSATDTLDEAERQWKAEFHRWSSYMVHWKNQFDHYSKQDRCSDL

CCCCCCCCCOC(C)=O
inactive: all assays above

C=C(C)C(=O)OC
inactive: all assays above

OC[C@@H](O)[C@@H](O)CO
inactive: all assays above

C=C1CC[C@H]2C[C@@H]1C2(C)C
inactive: all assays above

CCCCCCOc1ccc(N)cc1
inactive: all assays above

CC1=CCCC(C)(C)C12CCC(C)O2 (centres undefined)
inactive: all assays above

CCCCCCOC(=O)c1ccccc1
inactive: all assays above

O=[N+]([O-])c1ccc(F)c(Cl)c1
inactive: all assays above

CCOC(=O)/C=C(C)/C=C/C=C(C)/C=C/c1c(C)cc(OC)c(C)c1C
inactive: all assays above

O=C(OC(=O)c1ccccc1)c1ccccc1
inactive: all assays above

OCCC(F)(F)C(F)(F)C(F)(F)C(F)(F)C(F)(F)C(F)(F)C(F)(F)C(F)(F)F
inactive: all assays above

Cc1ccc(Cl)cc1Cl
inactive: all assays above

C[C@H](N)C(=O)N[C@@H](C)C(=O)NC1[C@H]2CN(c3nc4c(cc3F)c(=O)c(C(=O)O)cn4-c3ccc(F)cc3F)C[C@@H]12 (some centres undefined)
inactive: all assays above

CN1[C@@H]2CC[C@H]1CC(OC(=O)C(O)c1ccccc1)C2 (some centres undefined)
inactive: all assays above

Cc1cccc(Br)c1
inactive: all assays above

CCCCCCCC/C=C\CCCCCCCCCCCC(=O)O
inactive: all assays above

CO[Si](CCCNc1ccccc1)(OC)OC
inactive: all assays above

N#CCCOCCOCCC#N
inactive: all assays above

C1OCOCO1
inactive: all assays above

CCCCOC(=O)CC
inactive: all assays above

CC(C)=C1CC[C@@H](C)CC1=O
inactive: all assays above

CC(C)C1CCC(C(=O)N[C@H](Cc2ccccc2)C(=O)O)CC1 (some centres undefined)
inactive: all assays above

O=[N+]([O-])c1cncn1CCN1CCOCC1
inactive: all assays above

CC(C)(O)CCCC1=CCC(C=O)CC1 (centres undefined)
inactive: all assays above

Cc1oc2c(NC(=O)c3c(Cl)cccc3Cl)cccc2c1C(C)(C)O
inactive: all assays above

CC(=O)Nc1ccc(OCCOCCOc2ccc(NC(C)=O)cc2)cc1
inactive: all assays above

CC(C)CCOC(=O)c1ccc(N(C)C)cc1
inactive: all assays above

CCOC(C)(C)C
inactive: all assays above

CCCC(=O)OC/C=C(\C)CCC=C(C)C
inactive: all assays above

CC(C)(O)c1ccccc1CC[C@@H](SCC1(CC(=O)O)CC1)c1cccc(/C=C/c2ccc3ccc(Cl)cc3n2)c1
inactive: all assays above

C[C@@H]1C[C@H]2[C@@H]3CCC4=CC(=O)C=C[C@]4(C)[C@@]3(Cl)[C@@H](O)C[C@]2(C)[C@@]1(OC(=O)c1ccco1)C(=O)CCl
inactive: all assays above

COCCOC(=O)C1=C(C)NC(C)=C(C(=O)OC/C=C/c2ccccc2)C1c1cccc([N+](=O)[O-])c1 (centres undefined)
inactive: all assays above

O=Cc1cccc(Br)c1
inactive: all assays above

Cc1cc(C)cc([N+](=O)[O-])c1
inactive: all assays above

C=C(C)CCO
inactive: all assays above

CCCC(=O)O[C@]1(C(=O)CCl)[C@@H](C)C[C@H]2[C@@H]3CCC4=CC(=O)C=C[C@]4(C)[C@@]3(F)C(=O)C[C@@]21C
inactive: all assays above

NCc1ccccc1
inactive: all assays above

CCCCCCCCCCC=O
inactive: all assays above

CC1(C)CCC[C@]2(C)[C@H]3CCO[C@]3(C)CC[C@@H]12
inactive: all assays above

CC(S)C(C)S (centres undefined)
inactive: all assays above

O=C1c2ccccc2-c2ccccc21
inactive: all assays above
